{"source": "PubChem BioAssay (NCATS)", "note": "Records with an inconclusive call do not appear. Unmarked numbers belong to inactive results. The source made the active and inactive calls. The call rests on the fitted dose curve; in most records, active means well fitted inhibition curve with a large enough effect; inconclusive means small, poorly fitted or top-dose-only effect; inactive means flat fitted curve, though single readings scatter. On the % scale 0 is the no-effect control and ±100 the full control effect; potency means the concentration at half of the fitted maximal effect."}
{"biological_target": "Ubiquitin carboxyl-terminal hydrolase 1 (Homo sapiens) (UniProt O94782)", "sequence (O94782 whole entry, looked up)": "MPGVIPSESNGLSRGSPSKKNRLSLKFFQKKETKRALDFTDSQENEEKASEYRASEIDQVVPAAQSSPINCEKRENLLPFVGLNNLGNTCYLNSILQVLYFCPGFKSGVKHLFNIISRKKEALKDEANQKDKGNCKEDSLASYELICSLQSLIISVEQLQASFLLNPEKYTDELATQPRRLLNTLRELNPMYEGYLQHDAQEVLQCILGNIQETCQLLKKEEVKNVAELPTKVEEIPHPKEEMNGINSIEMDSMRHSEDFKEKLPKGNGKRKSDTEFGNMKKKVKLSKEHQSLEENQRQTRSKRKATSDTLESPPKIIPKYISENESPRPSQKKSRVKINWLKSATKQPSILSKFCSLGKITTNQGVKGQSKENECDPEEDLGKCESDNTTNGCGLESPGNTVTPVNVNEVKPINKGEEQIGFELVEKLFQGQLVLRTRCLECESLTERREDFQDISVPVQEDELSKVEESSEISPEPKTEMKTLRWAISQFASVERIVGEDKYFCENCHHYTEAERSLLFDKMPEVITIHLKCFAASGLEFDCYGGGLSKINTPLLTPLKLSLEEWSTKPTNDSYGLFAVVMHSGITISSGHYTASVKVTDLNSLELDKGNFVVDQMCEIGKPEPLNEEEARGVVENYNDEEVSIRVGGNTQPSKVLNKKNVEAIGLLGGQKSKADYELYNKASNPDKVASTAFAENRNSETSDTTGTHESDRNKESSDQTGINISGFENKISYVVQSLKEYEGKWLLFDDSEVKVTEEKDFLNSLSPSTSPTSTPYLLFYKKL", "assay": "Inhibitors of USP1/UAF1: Pilot qHTS (AID 504865); further: nearly all actives have a fitted effect of over 35% in size;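 on activity change, negative = inhibition: rhodamine fluorescence freed from ubiquitin-rhodamine substrate followed over time; top concentration of the series differs between compounds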", "conditions": "purified USP1/UAF1, Ub-rhodamine cleavage fluorescence; series mostly up to 114 µM; activity change, negative = inhibition: at the top concentration", "how_it_was_run": "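USP1/UAF1 complex at 1 nM preincubated 15 min at room temperature with compound, then Ub-Rho substrate added at 150 nM final. Fluorescence (480/540 nm) read kinetically in 50 mM HEPES pH 7.8, 0.5 mM EDTA, 1 mM TCEP, 0.1 mg/ml BSA, 0.01% Tween-20.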"}
{"smiles": "Cc1cc(C(=O)NCCc2ccc(S(=O)(=O)NC(=O)NN3CCCCCC3)cc2)no1", "activity change, negative = inhibition": "-7.9%"}
{"smiles": "O=C(CCCCCCCCCCCCC1CCCC1)Nc1ccc(S(=O)(=O)c2ccc(NC(=O)CCCCCCCCCCCCC3CCCC3)cc2)cc1", "activity change, negative = inhibition": "20.7%"}
{"smiles": "CN=C1C=CC(=C(c2ccc(N(C)C)cc2)c2ccc(N(C)C)cc2)C=C1", "Potency": "20 µM (active)"}
{"smiles": "FC(F)(F)C(F)(F)C(F)(F)C(F)(F)C(F)(F)F", "activity change, negative = inhibition": "4.19%"}
{"smiles": "OC/C=C/c1ccccc1", "activity change, negative = inhibition": "2.03%"}
{"smiles": "C=Cc1ccc(S(=O)(=O)O)cc1", "activity change, negative = inhibition": "-0.238%"}
{"smiles": "CCCCCCCCCCCCCC(=O)OCC(COP(=O)([O-])OCC[N+](C)(C)C)OC(=O)CCCCCCCCCCCCC", "note": "(stereo not given)", "activity change, negative = inhibition": "-2.16%"}
{"smiles": "CCCOc1cc(N)ccc1C(=O)OCCN(CC)CC", "activity change, negative = inhibition": "17.3% [at 54.9 µM]"}
{"smiles": "CCCc1nc(C(C)(C)O)c(C(=O)OCc2oc(=O)oc2C)n1Cc1ccc(-c2ccccc2-c2nn[nH]n2)cc1", "activity change, negative = inhibition": "-12.5%"}
{"smiles": "COC(=O)CC[C@H](N)C(=O)O", "activity change, negative = inhibition": "-7.13%"}
{"smiles": "C#C[C@]1(O)CC[C@@H]2[C@H]3CCC4=CC(=O)CC[C@H]4[C@H]3C(=C)C[C@@]21CC", "activity change, negative = inhibition": "-8.19%"}
{"smiles": "C[C@H](CCCC(C)(C)O)[C@H]1CC[C@H]2[C@@H]3CC=C4C[C@@H](O)CC[C@]4(C)[C@H]3CC[C@]12C", "activity change, negative = inhibition": "5.75%"}
{"smiles": "O=C(O)C1=C(CSc2nnnn2CS(=O)(=O)O)CS[C@@H]2[C@H](NC(=O)[C@H](O)c3ccccc3)C(=O)N12", "activity change, negative = inhibition": "-10%"}
{"smiles": "Cc1nc(NS(=O)(=O)c2ccc(N)cc2)nc(C)c1Br", "activity change, negative = inhibition": "-11.3%"}
{"smiles": "CCOC(=O)Cc1ccc(-c2ccccc2)cc1", "activity change, negative = inhibition": "0.706%"}
{"smiles": "COc1ccc(C(=O)CCC(=O)O)c2ccccc12", "activity change, negative = inhibition": "-3.83%"}
{"smiles": "CCCCCCCCCCCC(=O)N(CCO)CCO", "activity change, negative = inhibition": "-14.5%"}
{"smiles": "C[C@H](N)C(=O)N[C@@H](C)P(=O)(O)O", "activity change, negative = inhibition": "-5.84%"}
{"smiles": "CN1C(=O)OC(C)(C)C1=O", "activity change, negative = inhibition": "0.214% [at 54.9 µM]"}
{"smiles": "CC1=C(/C=C/C(C)=C/C=C/C(C)=C/C(=O)Oc2c(C)c(C)c3c(c2C)CC[C@@](C)(CCC[C@H](C)CCC[C@H](C)CCCC(C)C)O3)C(C)(C)CCC1", "activity change, negative = inhibition": "-7.68%"}
{"smiles": "NC(=O)CC[C@@H]1NC(=O)[C@H](Cc2ccccc2)NC(=O)[C@H](Cc2ccc(O)cc2)NC(=O)[C@@H](N)CSSC[C@@H](C(=O)N2CCC[C@H]2C(=O)N[C@@H](CCCN=C(N)N)C(=O)NCC(N)=O)NC(=O)[C@H](CC(N)=O)NC1=O", "activity change, negative = inhibition": "-5.64%"}
{"smiles": "CCCC(CCC)C(=O)OC1C[C@H]2CC[C@@H](C1)[N+]2(C)C", "note": "(stereo not given in full)", "activity change, negative = inhibition": "-9.53%"}
{"smiles": "O=C(O)c1ccc(NC(=O)[C@H](Cc2ccc(O)cc2)NC(=O)c2ccccc2)cc1", "activity change, negative = inhibition": "2.73%"}
{"smiles": "CCOc1ccc(S(=O)(=O)O)c2cccnc12", "activity change, negative = inhibition": "-7.37%"}
{"smiles": "O=C(O)/C=C/c1ccccc1", "activity change, negative = inhibition": "-7.62%"}
{"smiles": "CC(=O)N[C@@H]1C(O[C@H]2O[C@H](C(=O)O)C(O)[C@H](O)[C@H]2O)[C@H](O)[C@@H](CO)O[C@H]1O[C@@H]1C(C(=O)O)O[C@@H](O[C@H]2[C@H](O)[C@@H](CO)OC(O)[C@@H]2NC(C)=O)[C@H](O)[C@H]1O", "note": "(stereo not given in full)", "activity change, negative = inhibition": "1.36%"}
{"smiles": "CN(C)C(=O)CCSC(SCCC(=O)O)c1cccc(/C=C/c2ccc3ccc(Cl)cc3n2)c1", "note": "(stereo not given)", "Potency": "50.1 µM (active)"}
{"smiles": "CCCCCCCCCCCCCCCCCC[N+](C)(C)CCC[Si](OC)(OC)OC", "activity change, negative = inhibition": "-8.49%"}
{"smiles": "O=C1c2ccccc2C(=O)C1c1ccc(Cl)cc1", "activity change, negative = inhibition": "-11.6%"}
{"smiles": "O=C(O)CC/C=C\\CC[C@@H]1[C@@H](N2CCCCC2)[C@@H](O)C[C@@H]1OCc1ccc(-c2ccccc2)cc1", "activity change, negative = inhibition": "-6.16%"}
{"smiles": "[O]=[Bi][O]C(=O)[O][Bi]=[O]", "activity change, negative = inhibition": "-6.83%"}
{"smiles": "NCC[C@H](O)C(=O)N[C@@H]1C[C@H](N)[C@@H](O[C@H]2O[C@H](CN)CC[C@H]2N)[C@H](O)[C@H]1O[C@H]1O[C@H](CO)[C@@H](O)[C@H](N)[C@H]1O", "activity change, negative = inhibition": "-0.311%"}
{"smiles": "CC(C)(COP(=O)(O)OP(=O)(O)OC[C@H]1O[C@@H](n2cnc3c(N)ncnc32)[C@H](O)[C@@H]1OP(=O)(O)O)C(O)C(=O)NCCC(=O)NCCS", "note": "(stereo not given in full)", "activity change, negative = inhibition": "-6.74%"}
{"smiles": "FC(F)OC(Cl)C(F)(F)F", "note": "(stereo not given)", "activity change, negative = inhibition": "-4.77%"}
{"smiles": "CC(C)CCC[C@@H](C)[C@H]1CC[C@H]2[C@@H]3CC[C@@H]4C[C@H](O)CC[C@]4(C)[C@H]3CC[C@]12C", "activity change, negative = inhibition": "-1.59%"}
